The entries come from a sample that favours hits as a whole.
Cycloheximide cs = affects cycloheximide protein synthesis inhibition readout, counter-screen. cell reporter, cycloheximide protein synthesis inhibition counterscreen. max response, %. 12% of 300,000 active; in the data active means max response mostly above about 13%, no sharp cut-off; inactive means mostly below about 14%; further: read at 38.3 µM for the half of the compounds with a filed dose; 0% is about no effect
Giardia FBPA inh = blocks Giardia fructose-bisphosphate aldolase activity; A8B2U2; purified Giardia FBPA; Potency, µM (highest dose often 59.6 µM), for the others: top-dose activity, negative = inhibition, hits mostly inhibitors; 0.71% of 290,000 active; further: potency means the concentration at half of the fitted maximal effect; on the % scale 0 is the no-effect control and ±100 the full control effect; nearly all actives have a fitted effect of over 55% in size
Target sequence (A8B2U2 whole entry, looked up): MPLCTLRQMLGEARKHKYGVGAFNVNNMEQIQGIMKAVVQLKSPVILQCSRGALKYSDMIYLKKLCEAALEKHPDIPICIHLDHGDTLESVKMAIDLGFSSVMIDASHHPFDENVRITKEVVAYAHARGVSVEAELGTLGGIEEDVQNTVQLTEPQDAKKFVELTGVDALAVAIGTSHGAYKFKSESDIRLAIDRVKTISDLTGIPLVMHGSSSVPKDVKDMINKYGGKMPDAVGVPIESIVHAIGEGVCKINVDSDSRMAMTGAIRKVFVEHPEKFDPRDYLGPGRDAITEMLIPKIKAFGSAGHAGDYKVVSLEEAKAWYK
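Giardia FBPA (40 nM reagent) was preincubated 10 min at RT with compound (up to 57.5 uM final), then substrate plus GAPDH/TPI/NAD/arsenate coupling system with diaphorase/resazurin was added; resorufin fluorescence (525/598 nm) was read after 20 min.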
RE007 growth inh = less growth of the S. pombe RE007 Vpr strain; S. pombe RE007 Vpr strain, BacTiter-Glo ATP luminescence, 24 h; Potency, µM (series often up to 92.2 µM), inactives show top-dose activity change, negative = less growth, actives largely listed as inhibitors; 0.21% of 360,000 active; active means well fitted falling curve with a large enough effect; inconclusive means small, poorly fitted or top-dose-only effect; inactive means no such curve, though single readings can be large or run the other way; further: potency means the concentration at half of the fitted maximal effect; on the % scale 0 is the no-effect control and ±100 the full control effect; nearly all actives have a fitted effect of over 50% in size
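Fission yeast RE007 carrying one integrated HIV-1 vpr copy, seeded at OD 0.01 in PMG+AL medium with 23 nL pinned compound. Grown 24 h at 30 degrees; viability read by BacTiter-Glo luminescence after 5 min.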
Tb PYK inh = blocks Trypanosoma brucei pyruvate kinase | Q57TT1 | 0.12% of 410,000 active | Potency, µM (doses to about 76.8 µM), for the others: at the top dose activity, negative = inhibition, usual class: inhibitors | AID 624173 | TbPYK enzyme, Kinase-Glo Plus ATP luminescence, 45 min; further: potency means the concentration at half of the fitted maximal effect; on the % scale 0 is the no-effect control and ±100 the full control effect; nearly all actives have a fitted effect of over 50% in size
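Quantitative HTS: titrated library compounds versus trypanosomal pyruvate kinase in TEA buffer (pH 7.2) containing KCl, MgCl2, BSA and Tween-20. Reactions were initiated with ADP, 130 uM final. Kinase-Glo Plus luminescence was read after 45 min at RT.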
Shiga toxin inh = blocks Shiga toxin action in Vero cells; Vero cells, Shiga toxin protein synthesis inhibition reporter; inhibition, % at 38.7 µM; 9.2% of 290,000 active; in the data active means inhibition mostly above about 28%, no sharp cut-off; inactive means mostly below about 43%; further: 0% is about no effect
LmPK inh = LmPK (Leishmania mexicana) enzyme inhibition; Q27686; purified LmPK, Kinase-Glo ATP luminescence, 1 h; Potency, µM (doses to about 57.5 µM), inactives show at the top dose activity change, negative = inhibition, usual class: inhibitors; 0.37% of 290,000 active; further: potency means the concentration at half of the fitted maximal effect; on the % scale 0 is the no-effect control and ±100 the full control effect
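ATP generated from ADP (0.1 mM) and PEP (0.5 mM) by 0.1 nM LmPK over 1 h at room temperature (pH 7.2 imidazole buffer) was detected by coupled luciferase luminescence. Values were normalized to uninhibited and no-enzyme wells.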
* hit, by the source's call; i = inactive; ? = inconclusive; / = no result shown; [ ] = remark or other dose. Unless noted, the call rests on the fitted dose curve; in most records, active means well fitted curve in the direction sought with a large enough effect; inconclusive means small, poorly fitted or top-dose-only effect, or another doubt; inactive means no such curve, though single readings can be large; an effect the other way counts as inactive or inconclusive.

SMILES | Cycloheximide cs | Giardia FBPA inh | RE007 growth inh | Tb PYK inh | Shiga toxin inh | LmPK inh
Cc1cnc(Nc2nc3ccccc3o2)nc1C(=O)Nc1cccc(C(F)(F)F)c1 | 2 | 3% | 18% | 5% | 23 | 9%
CN(C)/C=N/c1sc2c(c1C#N)CCCCC2 | 56* | -1% | -10% | -7% | 20* | -2%
COc1ccc(OCCOc2cccc(C=C3C(=O)NC(=O)NC3=O)c2)cc1 | 33* | 6% | / | / | 33* | -2%
C=CCn1c(SCC(C)=O)nc2scc(-c3ccc(C)o3)c2c1=O | 20* | -1% | 2% | -15% | 19* | -11%
COc1ccc(-c2nc(S(=O)(=O)c3ccc(Cl)cc3)c(N3CCCCCC3)o2)cc1 | / | / | / | 1% | / | /
CN(CCOc1ccccc1)CC(=O)Nc1cccc(Br)c1 | 10 | ? | -17% | 6% | -8 | -6%
N#Cc1ccc(-c2csc(-c3ccno3)n2)cc1 | 8 | 0% | 18% | -4% | 18 | -6%
CCOc1ccc(N2CC(NC(=O)c3ccc(S(=O)(=O)N4CCCCC4)cc3)CC2=O)cc1 (stereo not drawn) | / | / | / | 4% | / | /
Nc1nnc(-c2ccc(Cl)c(Cl)c2)s1 | 25* | 2% | -11% | -6% | 21 | -2%
COc1ccc(CCNc2ncnc3c2cnn3-c2ccc(F)cc2)cc1 | / | / | / | 0% | / | /
CN(Cc1ccccc1)C1CC(=O)N(c2ccc(C(=O)O)cc2)C1=O (stereo not drawn) | 0 | 3% | 1% | 8% | -11 | 0%
COc1ccc(CC(=O)NNc2ncnc3c2cnn3-c2ccc(C)cc2)cc1 | -1 | 7% | -6% | -1% | -4 | 4%
CCCOc1ccc(/C=N/Nc2ccccn2)cc1OC | 50* | 2% | -1% | -24% | 88* | 3%
O=C(CC1Sc2ccccc2NC1=O)Nc1cccc(-c2nnc3n2CCCCC3)c1 (stereo not drawn) | 13 | 3% | 26% | 2% | 97* | 3%
O=[N+]([O-])c1cc2c(c(CSc3nnc4ccccn34)c1)OCOC2 | 5 | -5% | -11% | -6% | -7 | -4%
CC1(C)CC(NC(=O)c2ccc3c(c2)OCO3)CC(C)(C)N1 | -2 | -1% | -5% | -8% | -6 | 0%
OCC1OC(/C=C\c2ccccc2)C=CC1Oc1ccc2c(c1)OCO2 (stereo not drawn) | / | -6%[12.9 µM] | / | / | / | /
O=C(CCN1C(=O)C2CCCCC2C1=O)Nc1nc(-c2ccccc2)cs1 (stereo not drawn) | 17* | -3% | 20% | -1% | 59 | 4%
COc1ccc(NC(=S)Nc2ncccc2C)c(OC)c1 | 63* | -10% | 12% | -4% | 68 | 1%
COc1ccc(CNC(=O)c2sccc2C)cc1 | 15* | -1% | 49% | -1% | 22 | -1%
Cc1cc(C)nc(SCc2ccc([N+](=O)[O-])cc2)n1 | 0 | -7% | -19% | -2% | 9 | 1%
COc1ccccc1N1CCN(C(=O)CN2C(=O)COc3ccc(S(=O)(=O)N4CCCC4)cc32)CC1 | / | / | / | -1% | / | /
O=C(N/N=C1\CC(c2ccccc2)Oc2ccccc21)c1cccnc1 (stereo not drawn) | 6 | 12% | -19% | -10% | 7 | 1%
O=c1oc2cc(Br)ccc2n1CSC1=NCCS1 | 34* | -9% | ? | -8% | 100* | 5%
Cc1ccc2c(c1)C(=O)CC(c1ccc3c(c1)OCCO3)O2 (stereo not drawn) | 41* | 9% | 2% | -6% | 64* | -7%
SMILES | Cycloheximide cs | Giardia FBPA inh | RE007 growth inh | Tb PYK inh | Shiga toxin inh | LmPK inh
Cc1cccnc1NC(N)=S | 4 | -1% | -6% | -14% | 17 | -3%
O=C(CCN1CCOCC1)Nc1ccc2c(c1)CCC2 | 12 | 1% | -7% | 4% | 17 | -3%
Brc1ccc(OCCCN2CCOCC2)cc1 | 14* | -28% | -1% | -7% | 30 | -10%
CCOc1ccc(/C=N/NC(=O)c2ccc3nc[nH]c3c2)cc1OC | / | / | 3% | 3% | / | /
CN(c1cccc(NC(=O)c2cccc([N+](=O)[O-])c2)c1)S(C)(=O)=O | 27* | -2% | -4% | 3% | 35 | 1%
CC(=O)NCC(=O)N[C@H](CCC(=O)O)C(=O)O | / | 6% | / | / | / | /
Cc1coc2c1c(C)cc1oc(=O)c(CC(=O)NCc3ccc(Cl)cc3)c(C)c12 | / | / | / | -2% | / | /
Nc1c(S(=O)(=O)c2ccccc2)cnc2c(-c3ccc(F)cc3)cnn12 | 0 | 3% | 4% | 1% | -3 | -1%
Nc1ccc2nn(-c3cc([N+](=O)[O-])ccc3O)nc2c1 | 7 | 1% | -7% | -3% | -3 | 0%
CCc1nn2c(=O)cc(COC(=O)c3cccc(NC(=O)COc4ccccc4)c3)nc2s1 | / | / | / | 1% | / | /
CCOc1ccc(NC(=O)N(c2ccccc2)c2ccccc2)cc1 | -4 | 9% | 2% | 0% | -4 | -11%
CCCCC(CC)C/C=C1\CC(C(=O)OCC)Oc2ccccc21 (stereo not drawn) (tested in a mixture with another compound) | 10 | -2%[89.2 µM] | / | / | i | /
C/C(=N\NC(=O)c1ccncc1)c1ccc(N(C)C)cc1 | 14 | -9% | -2% | -2% | 7 | 6%
O=C(OCc1nc2ccccc2s1)C1CCN(S(=O)(=O)c2cccs2)CC1 | 35* | 6% | 6% | 1% | 97* | 4%
O=C1N=c2ccccc2=C1c1sc(NS(=O)(=O)c2ccccc2)nc1O | 12 | -2% | -17% | -27% | -4 | -20%
COC(=O)c1sc(SC)nc1N | 11 | 2% | 27% | -4% | 34 | -10%
CC(=O)c1ccc(N2CCN(c3ncnc4onc(-c5ccc(Cl)cc5)c34)CC2)cc1 | / | / | / | 0% | / | /
Cc1cc(OCc2nc(-c3cccs3)no2)cc(C)c1Cl | 37* | 0% | 0% | 1% | 42* | -3%
O=C1NC(=O)N(c2ccc(F)cc2)C(=O)/C1=C/c1ccsc1 | -1 | -9% | -3% | ? | -2 | 3%
Cc1onc(C(=O)Nc2sc3c(c2C(N)=O)CCCC3)c1[N+](=O)[O-] | 20* | -21% | -9% | ? | 34 | -12%
O=C(CSc1nnnn1-c1ccccc1)Nc1nsc(-c2ccccc2)n1 | -2 | 4% | 9% | -21% | -9 | 1%
COc1ccccc1NC(=O)Nc1ccc(C)cn1 | 10 | 0% | 6% | 3% | 23 | -3%
Fc1ccc(-c2nc3ccccc3[nH]2)cc1 | 35* | -22% | -25% | -1% | 115* | ?
Cn1c(SCc2ccc(C(F)(F)F)cc2)nc2c([nH]c3ccccc32)c1=O | / | / | / | -3% | / | /
CCOc1ccc(/C=C/C(=O)Nc2ccc(OC)cc2[N+](=O)[O-])cc1 | 7 | / | -3% | -4% | 21 | 2%

Assay outcomes deposited in PubChem BioAssay by National Center for Advancing Translational Sciences (NCATS).
